Reference: PubChem BioAssay (EPA / NIEHS)
Where “and” joins values, the source holds several entries; their conditions need not be identical. Equal values may be shown once. More than one record can exist for a structure, and the calls need not agree. Calls of active or inactive are those of the source. Rule for the calls: active = hit-call score of the fitted dose curve at least 0.9, where 1 is the maximum; inactive = score below 0.9.

Each molecule was assayed on Interleukin-8 (IL8), CXCL8 (gene 3576) (assay: BSK_LPS_IL8: BioMAP Diversity Plus: LPS Assay for Interleukin-8 (IL8) Biomarker Activity (AID 2283078)). Details: primary human HUVEC with PBMC; actives raise or lower the signal.
Experimental: BSK_LPS is a cell-based, multiplexed-readout assay that uses umbilical vein endothelium and peripheral blood mononuclear cells, a human vascular primary cell co-culture, with measurements taken at 24 hours after chemical dosing in a 96-well plate.BSK_LPS_IL8 is an assay component measured in the BSK_LPS assay. It measures IL-8 antibody related to regulation of gene expression using ELISA technology.Data from the assay component BSK_LPS_IL8 was analyzed into 1 assay endpoint. This assay endpoint, BSK_LPS_IL8, was analyzed with bidirectional fitting relative to DMSO as the negative control and baseline of activity. Using a type of binding reporter, gain or loss-of-signal activity can be used to understand changes in the signaling as they relate to the gene CXCL8. Furthermore, this assay endpoint can be referred to as a primary readout, because this assay has produced multiple assay endpoints where this one serves a signaling function. To generalize the intended target to other relatable targets, this assay endpoint is annotated to the cytokine intended target family, where the subfamily is interleukins.
The levels of cell surface (or secreted, indicated by the prefix "s") biomarker endpoints were measured by ELISA. Overt cytotoxicity to cells in confluent adherent cultures (all systems other than the BT system) was assessed by measuring total protein levels using sulforhodamine B (SRB) staining in parallel cultures at the time of biomarker measurements, indicated as SRB endpoints. For proliferation assays for adherent cell types, individual cell types are cultured at sub-confluence and relative cell numbers quantified by SRB staining at time points optimized for each system (48 h: 3C and CASM3C systems; 72 h: BT and HDF3CGF systems; 96 h: SAg system). SRB was performed by staining cells with 0.1% SRB after fixation with 10% TCA and reading wells at 560 nm.Viability and proliferation of PBMC (T cells) was quantified by Alamar Blue reduction for the SAg and BT systems. For PBMC viability (referred to as PBMC Cytotoxicity within the assay endpoint names), cells were plated (75,000/well in a 96-well plate) and then chemical samples added for 1 h before addition of activators, SEB and TSST-1 (20 ng/mL final concentration each). Cells were incubated for 90 h. Then, Alamar Blue (20 uL/well) (Invitrogen, Cat DAL1100) was added for 6 h, and the plates were read with a fluorescence microplate reader at 546/580 nm (excitation/emission). For PBMC proliferation, cells were plated and activated as above but incubated for only 16 h prior to addition of Alamar Blue. Plates were read after 6 h.

Row | SMILES | outcome | AC50
1 | CCn1cc(C(=O)O)c(=O)c2ccc(C)nc21 | inactive | –
2 | CC(=O)OC(C)(C)C1CC=C(C)CC1 (stereo not given) | inactive | –
3 | Nc1ccc(N)c([N+](=O)[O-])c1 | inactive | –
4 | CC(C)Cc1ccc(C(C)C(=O)O)cc1 (stereo not given) | inactive | –
5 | CC(=O)c1ccc(C)cc1 | inactive | –
6 | C=C(C)C(=O)OCCC(F)(F)C(F)(F)C(F)(F)C(F)(F)C(F)(F)C(F)(F)C(F)(F)C(F)(F)F | inactive | –
7 | CC(C)(C)c1cccc(O)c1 | inactive | –
8 | O=S(=O)(O)C(F)(F)C(F)(F)OC(F)(F)C(F)(F)F | – | 30 µM (active) and 10 µM (active)
9 | CCCCN(CCO)CCO | inactive | –
10 | CCCCCCCCCC(=O)OCC | inactive | –
11 | CCCO[Si](OCCC)(OCCC)OCCC | inactive | 3.97 µM (active)
12 | CC1=CC(C)C(C=O)C(C)C1 (stereo not given) (tested in a mixture with another compound) | inactive | –
13 | CC=CC(=O)C1=C(C)C=CCC1(C)C | inactive | –
14 | CCOC(=O)CCCCCCCCC(=O)OCC | inactive | –
15 | C=C1CC/C=C(\C)CC[C@@H]2[C@@H]1CC2(C)C | inactive | –
16 | c1ccc(OCCOc2ccccc2)cc1 | inactive | –
17 | O=S1(=O)CC(Cl)(Cl)C(Cl)(Cl)C1 | – | 1.47 µM (active)
18 | CCC(=O)OCC=Cc1ccccc1 | inactive | –
19 | CC(C)CCCC(C)(C)O | inactive | –
20 | COc1ccccc1NC(=O)CC(C)=O | inactive | –

Row | SMILES | outcome | AC50
21 | CC(C)(CO)CO | inactive | –
22 | COC(=O)c1ccc(C(=O)OC)cc1 | inactive | –
23 | O=C(O)C(F)(F)OC(F)(F)C(F)(F)OC(F)(F)C(F)(F)C(F)(F)C(F)(F)F | inactive | –
24 | CCCCOCCOCCO | inactive | –
25 | CC/C(=C(\c1ccccc1)c1ccc(OCCN(C)C)cc1)c1ccccc1 | – | 26.5 µM (active) and 10.8 µM (active)
26 | OCC(F)(OC(F)(F)C(F)(OC(F)(F)C(F)(F)C(F)(F)F)C(F)(F)F)C(F)(F)F (stereo not given) | inactive | –
27 | CC(=O)OCC=C(C)CCC=C(C)CCC=C(C)C | inactive | –
28 | C=C(F)C(=O)OC(C(F)(F)F)C(F)(F)F | inactive | –
29 | C[C@]12CC[C@@H]3c4ccc(O)cc4CC[C@H]3[C@@H]1CC[C@@H]2O | inactive | –
30 | C=CC(=O)OCC(CO)(COC(=O)C=C)COC(=O)C=C | – | 3.97 µM (active)
31 | CC(=O)CCC=C(C)CCC=C(C)C | inactive | –
32 | C=C(C)C(N)=O | inactive | –
33 | O=C1OC2(c3ccc(O)cc3Oc3cc(O)ccc32)c2ccccc21 | inactive | –
34 | O=C(c1ccc(OCCN2CCCCC2)cc1)c1c(-c2ccc(O)cc2)sc2cc(O)ccc12 | – | 33.8 µM (active)
35 | c1ccc(Sc2ccccc2)cc1 | – | 20 µM (active)
36 | O=C(O)C(F)(F)C(F)(F)C(F)(F)C(F)(F)C(F)(F)C(F)(F)C(F)(F)C(F)F | – | 8.81 µM (active) and 17.9 µM (active)
37 | c1ccc2c(c1)-c1ccc3ccc4cccc5cc-2c1c3c45 | inactive | –
38 | C#C[C@]1(O)CC[C@H]2[C@@H]3CCc4cc(O)ccc4[C@H]3CC[C@@]21C | – | 31.2 µM (active)
39 | CCOC(=O)C=Cc1ccccc1 | inactive | –
